Measured values reported in PubChem BioAssay AID1671192 (National Center for Advancing Translational Sciences (NCATS), 2021).
Records with an inconclusive call do not appear. Activity calls are given as the source filed them. Calls follow the shape of the dose curve; as a rule, active = well fitted curve in the direction sought with a large enough effect; inconclusive = small, poorly fitted or top-dose-only effect, or another doubt; inactive = no such curve, though single readings can be large or run the other way.

Molecular target: Polyunsaturated fatty acid lipoxygenase ALOX15 (Homo sapiens) (UniProt P16050)
Assay: Counterscreen qHTS for inhibitors of human arachidonate 12S-lipoxygenase (ALOX12): ALOX15 Assay
Outline: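 Xylenol orange–ferric complex formation, read as the 573 nm to 405 nm absorbance ratio, tracks product from 50 uM arachidonic acid turned over for 30 min at RT. Enzyme is 40 nM ALOX15, pH 7.5 HEPES buffer, compound-preincubated 15 min.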

Polyunsaturated fatty acid lipoxygenase ALOX15 (Homo sapiens), sequence (P16050 whole entry, looked up): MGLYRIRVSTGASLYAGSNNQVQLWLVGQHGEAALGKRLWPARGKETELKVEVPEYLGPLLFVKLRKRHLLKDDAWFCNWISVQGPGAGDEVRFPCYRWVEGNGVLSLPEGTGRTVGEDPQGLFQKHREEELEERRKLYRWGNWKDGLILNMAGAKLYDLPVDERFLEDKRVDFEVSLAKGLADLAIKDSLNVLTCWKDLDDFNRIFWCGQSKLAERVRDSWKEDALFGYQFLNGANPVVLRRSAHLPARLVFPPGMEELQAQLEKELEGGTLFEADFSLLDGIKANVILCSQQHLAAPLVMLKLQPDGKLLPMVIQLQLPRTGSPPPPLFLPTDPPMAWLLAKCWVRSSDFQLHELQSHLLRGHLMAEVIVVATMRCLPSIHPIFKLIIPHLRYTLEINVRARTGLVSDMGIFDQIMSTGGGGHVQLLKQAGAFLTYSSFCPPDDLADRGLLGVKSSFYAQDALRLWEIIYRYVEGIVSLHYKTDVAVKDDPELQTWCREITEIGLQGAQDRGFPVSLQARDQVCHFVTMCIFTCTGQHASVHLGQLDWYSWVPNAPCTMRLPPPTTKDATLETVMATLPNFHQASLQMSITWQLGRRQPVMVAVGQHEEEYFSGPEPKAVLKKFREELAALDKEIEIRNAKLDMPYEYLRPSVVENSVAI

| Compound | outcome |
| --- | --- |
| CN1CC(=O)N(c2ccccc2F)Cc2c(NC3CCNCC3)ncnc21 | inactive |
| O=C(NC1CCCCC1)N1CCC(c2nnc3n2CCNC3)CC1 | inactive |
| O=C1NCc2ccccc2CC12CCN(Cc1ccc(Cl)cc1)CC2 | inactive |
| COCCNC(=O)c1cc(-c2ccc(OC)cc2)nc2onc(C3CCCN3)c12 (configuration not stated) | inactive |
| COc1ccc(CNc2ncnc3c2CN(C2CCCNCC2)C(=O)CN3C)cc1 (configuration not stated) | inactive |
| O=C1c2ccccc2CN1C1CCN(Cc2cccc3ccccc23)CC1 | inactive |
| Cc1cccc(N2Cc3c(NCCCOC(C)C)ncnc3N(C)CC2=O)c1 | inactive |
| NCc1ccc(-c2ccc(OC(F)(F)F)cc2)cc1 | inactive |
| COc1ccc(N2CC3CCC(C2)N3C(=O)NC(C)C)cc1 | inactive |
| CNCc1cccc(Oc2ccccc2)c1 | inactive |
| Cc1cc(C)cc(-c2ccc(CN3CCCC(c4nc5ccc(F)cc5c(=O)[nH]4)C3)cc2)c1 (configuration not stated) | inactive |
| O=C(c1ccc(C(F)(F)F)cc1)N1CCC2(CC1)C(=NC1CCCCC1)NC(=O)N2c1cc(F)cc(F)c1 | inactive |
| Cc1cc(C(=O)NC2CCCC2)c2c(C3CCNC3)noc2n1 (configuration not stated) | inactive |
| O=Cc1ccccc1-c1ccc(OC(F)(F)F)cc1 | inactive |
| COc1ccc(CN2CCC3(C2)C(=O)Nc2ccccc23)cc1 (configuration not stated) | inactive |
| O=C1NCc2ccccc2CC12CCN(Cc1c(Cl)cncc1Cl)C2 (configuration not stated) | inactive |
| O=C1NC(=NC2CCCC2)C2(CCN(CC3CC3)C2)N1c1cccnc1 (configuration not stated) | inactive |
| Cc1noc(C)c1C(=O)N1Cc2ccccc2CC2(CCCN(CC3CCNC3)C2)C1 (configuration not stated) | inactive |
| Cc1ccc2nc(C3CCN(Cc4cccs4)CC3)[nH]c(=O)c2c1 | inactive |
| N#Cc1ccc(CN2CCn3c(nn(-c4cccc(Cl)c4)c3=O)C2)cc1 | inactive |
| O=C1NCc2ccccc2CC12CCN(Cc1ccc3ccccc3c1)C2 (configuration not stated) | inactive |
| CC[C@@H](Nc1ncnc2c1CN(C1CCNCC1)C(=O)CN2C)c1ccccc1 | inactive |
| COc1ccc(NCCN2CCCC2)cc1 | inactive |
| Cc1cccc(CN2CCCC23Cc2ccccc2CNC3=O)c1 (configuration not stated) | inactive |
| CCC(CC)Nc1ncnc2c1CN(C1CCCNCC1)C(=O)CN2C (configuration not stated) | inactive |
| CC(=O)NCCCC(=O)N1CCOC2(CCN(C(=O)CCCN)CC2)C1 | inactive |

| Compound | outcome |
| --- | --- |
| Cc1ccc(CN2CCCC23Cc2ccccc2CNC3=O)cc1 (configuration not stated) | inactive |
| COC(=O)CNC(=O)C1CCc2nnc(CNC(=O)c3cccnc3)n21 (configuration not stated) | inactive |
| Cc1ccc(CN2CC3ON=C(C(=O)O)C3C2)cc1 (configuration not stated) | inactive |
| Cc1cc(Cl)ccc1NC1CN(C(=O)OC(C)(C)C)C1 | inactive |
| Cc1cc(C(=O)NCc2ccncc2)c2c(C3CCNCC3)noc2n1 | inactive |
| CNCc1ccc(N2CCCC2)cc1 | inactive |
| O=C(c1ccncc1)N1CCN(c2ccc(Cl)nn2)C(=O)C1 | inactive |
| CCC(=O)N1Cc2ccccc2CC2(CCCN(CC3CCNCC3)C2)C1 (configuration not stated) | inactive |
| CN1CC(=O)N(C2CCCNCC2)Cc2c(NCc3ccc4c(c3)OCO4)ncnc21 (configuration not stated) | inactive |
| O=C(c1ccc(C(F)(F)F)cc1)N1CCc2nc(C3CC3)nc(-c3ccc(Cl)cc3)c2C1 | inactive |
| O=C1NCc2ccccc2CC12CCN(Cc1ccc(Cl)s1)C2 (configuration not stated) | inactive |
| CN1CC(=O)N(C2CCNCC2)Cc2c(NCCN3CCOCC3)ncnc21 | inactive |
| NCc1ccccc1-c1ccc(O)cc1 | inactive |
| O=C(c1ccncc1)N1CCC(c2nnc3n2CCNC3)CC1 | inactive |
| COCCNc1ncnc2c1CN(C1CCCNCC1)C(=O)CN2C (configuration not stated) | inactive |
| c1cc(NCCN2CCCC2)ccn1 | inactive |
| O=C1NCc2ccccc2CC12CCN(Cc1c[nH]c3ccccc13)CC2 | inactive |
| O=C1NC(=NC2CCCCC2)C2(CCN(Cc3ccc(F)cc3)C2)N1c1cccnc1 (configuration not stated) | inactive |
| Fc1ccc(CN2CCC3(CC(c4cccc(C(F)(F)F)c4)=NO3)C2)cc1 (configuration not stated) | inactive |
| Cc1cc(C(=O)NC2CCNCC2)c2c(C3CCNCC3)noc2n1 | inactive |
| O=C(NCc1ccc(Cl)nc1)c1cnn2c1CN(C(=O)c1ccccc1)CC2 | inactive |
| COc1ccc(-c2cc(C(=O)NCC3CC3)c3c(C4CCNC4)noc3n2)cc1 (configuration not stated) | inactive |
| CNCc1ccccc1Cl | inactive |
| O=c1n(-c2cccc(Cl)c2)nc2n1CCN([S+](=O)([O-])c1cccs1)C2 | inactive |
| CN1CCC(C(=O)N2CCCC3(Cc4ccccc4CN3C(=O)c3ccccc3)C2)CC1 (configuration not stated) | inactive |
| O=S(=O)(c1ccccc1)N1Cc2ccccc2CC2(CCN(Cc3cccnc3)C2)C1 (configuration not stated) | inactive |
